Our source for the growth values is PubChem BioAssay (NCI).

About 83,000 compounds went through this panel and 20% of them were active in at least one assay; those are over-represented in the sample as a whole.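 Each cell line was grown in a 96-well plate and treated with one concentration of compound for 48 hours. Values below 10 were considered active.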 Values without a mark were called inactive. Activity calls are given as the source filed them.

Among the test systems are NCI-H23 lung; NCI-H226 lung; NCI-H322M lung; HOP-62 NSCLC; NCI-H460 lung; HOP-92 NSCLC; NCI-H522 lung; A549/ATCC NSCLC; 786-0 renal; COLO 205 colon; DU-145 prostate; K-562 leukemia; MALME-3M melanoma; MDA-MB-231 breast; RXF 393 renal; SF-268 CNS; SF-295 CNS; SF-539 CNS; UACC-257 melanoma; M14 melanoma.
Holding throughout (assay): NCI-60 one-dose screen, 48 h (100 = growth as untreated, 0 = no growth, -100 = all killed)
Common to all, as to conditions: 10 µM unless noted

On to `CCOC(=O)Oc1c(OC)cc(C(=O)c2ccc(OC)c(OC(=O)CCl)c2OC)cc1OC`, for which the growth with NCI-H23 lung was 32.5%; in the test on NCI-H226 lung it was 64.5%; with NCI-H322M lung, 45.2%; in the test with HOP-62 NSCLC it was 16.9%; in the test on NCI-H460 lung, 10.4%; with HOP-92 NSCLC it was 57%. The growth was 8.85% (active) in the test with NCI-H522 lung; 22.9% in the test with A549/ATCC NSCLC; 19.2% in the test with 786-0 renal; 94.8% in the test with COLO 205 colon; 12.5% in the test with DU-145 prostate; 10.4% with K-562 leukemia. Further, the growth is 50.8% with MALME-3M melanoma; 33% in the test with MDA-MB-231 breast; -17.9% (active) in the test on RXF 393 renal; 43.8% in the test with SF-268 CNS; 20.7% in the test with SF-295 CNS; -16.9% (active) with SF-539 CNS. The growth is 48.5% with UACC-257 melanoma and -15% (active) with M14 melanoma.

For the compound `CNC(=O)c1cccc(Cn2nc(C)c(NC(=O)c3ccc(COc4ccc(C(F)(F)F)cc4C)cc3)c2C)n1`, the growth in the test on NCI-H23 lung was 43.5%; with NCI-H226 lung, 44.4%; in the test on NCI-H322M lung, 88.9%; with HOP-62 NSCLC it was 46%; in the test on NCI-H460 lung, 50.8%; with HOP-92 NSCLC it was 74.4%. Also, the growth is 40% with NCI-H522 lung; 39.1% in the test with A549/ATCC NSCLC; 61.9% in the test on 786-0 renal; 37.3% in the test with COLO 205 colon; 61.2% in the test with DU-145 prostate; 30.4% with K-562 leukemia. Besides, the growth in the test with MALME-3M melanoma was 83.8%; with MDA-MB-231 breast, 75.2%; with RXF 393 renal it was 64.5%; in the test on SF-268 CNS, 61.2%; in the test with SF-295 CNS it was 25.8%; in the test on SF-539 CNS it was 72%. Also, the growth is 20.7% with UACC-257 melanoma and 53.7% in the test with M14 melanoma.

Regarding `O=S(=O)(NCCCNc1nccc(-c2c(-c3cccc(O)c3)nc3occn23)n1)c1ccc(Cl)cc1`, the growth is 94.6% with NCI-H23 lung; 108% in the test on NCI-H226 lung; 103% in the test on NCI-H322M lung; 114% in the test with HOP-62 NSCLC; 92.5% in the test on NCI-H460 lung; 96.6% with HOP-92 NSCLC. Further, the growth is 87.6% in the test with NCI-H522 lung; 90.5% in the test on A549/ATCC NSCLC; 102% in the test with 786-0 renal; 27.7% in the test with COLO 205 colon; 95.4% in the test on DU-145 prostate; 55.6% in the test with K-562 leukemia. The growth in the test on MALME-3M melanoma is 10.7%; in the test on MDA-MB-231 breast, 61.8%; in the test on RXF 393 renal, 77.9%; with SF-268 CNS, 87.4%; in the test with SF-295 CNS, 116%; in the test with SF-539 CNS, 108%. For the same compound, the values for the growth in the test on UACC-257 melanoma and in the test on M14 melanoma were 12.7% and 24.3%, respectively.

As for `Cc1cc2nc3c4ccc(Br)cc4n(CCN(C)C)c3nc2cc1C`, the growth is 14.8% in the test with NCI-H23 lung; 1.57% (active) in the test on NCI-H226 lung; 18.9% with NCI-H322M lung; 16% in the test on HOP-62 NSCLC; 2.47% (active) in the test with NCI-H460 lung; 34.8% in the test with HOP-92 NSCLC. Also, the growth with NCI-H522 lung was -1.24% (active); in the test on A549/ATCC NSCLC, 5.41% (active); in the test with 786-0 renal it was 23.2%; in the test on COLO 205 colon it was -8% (active); in the test on DU-145 prostate, 3.18% (active); with K-562 leukemia it was 4.08% (active). The growth is 0.769% (active) with MALME-3M melanoma; 15.2% in the test with MDA-MB-231 breast; 16.4% with RXF 393 renal; 31% in the test with SF-268 CNS; 14.8% in the test with SF-295 CNS; 17.2% in the test with SF-539 CNS. The growth was 18% in the test on UACC-257 melanoma and 14.8% in the test on M14 melanoma.

Take `Cc1ccc(S(=O)(=O)Nn2c3c(cc(-c4nc5ccccc5s4)c2=O)CCCCCC3)cc1`: the growth in the test with NCI-H23 lung was 94.8%; in the test with NCI-H226 lung it was 76.6%; with NCI-H322M lung, 100%; in the test on HOP-62 NSCLC, 94.9%; in the test on NCI-H460 lung, 104%; with HOP-92 NSCLC, 85.4%. Besides, the growth with NCI-H522 lung was 89.1%; in the test on A549/ATCC NSCLC, 101%; in the test on 786-0 renal, 101%; in the test on COLO 205 colon, 119%; in the test with DU-145 prostate it was 105%; in the test on K-562 leukemia, 98.4%. The growth in the test on MALME-3M melanoma was 88.3%; with MDA-MB-231 breast, 93.2%; in the test on RXF 393 renal, 101%; in the test on SF-268 CNS, 96%; in the test with SF-295 CNS, 97.2%; in the test on SF-539 CNS, 100%. The growth in the test on UACC-257 melanoma is 97.3%; in the test with M14 melanoma, 99%.

As for `CCCCCCNC(=O)Nc1ccc2cc3ccc(NC(=O)NCCCCCC)cc3nc2c1`, the growth with NCI-H23 lung was -39% (active); with NCI-H226 lung, 79.5%; with NCI-H322M lung it was 22.8%; in the test with HOP-62 NSCLC, 18.1%; with NCI-H460 lung, -11.9% (active); with HOP-92 NSCLC it was 68.9%. For the same compound, the growth in the test with NCI-H522 lung was -67.1% (active); in the test with A549/ATCC NSCLC it was 23.7%; in the test with 786-0 renal it was 27.5%; with COLO 205 colon, 17.5%; in the test with DU-145 prostate, 21.7%; with K-562 leukemia, -29.6% (active). Besides, the growth in the test on MALME-3M melanoma is -35.7% (active); in the test with MDA-MB-231 breast it was -23.6% (active); in the test with RXF 393 renal, -47.7% (active); in the test with SF-268 CNS it was -62.8% (active); in the test with SF-295 CNS, -47.5% (active); in the test on SF-539 CNS it was -77.1% (active). The values for the growth in the test on UACC-257 melanoma and in the test on M14 melanoma were 72.6% and 28.5%, respectively.

For `O=C1Nc2cc(-c3cccc([N+](=O)[O-])c3)ccc2/C1=C/c1ccc[nH]1`, the growth was 48.4% in the test with NCI-H23 lung; 50.6% with NCI-H226 lung; 58.3% in the test with NCI-H322M lung; 76.4% in the test with HOP-62 NSCLC; 47.6% in the test on NCI-H460 lung; 72.5% with HOP-92 NSCLC. In addition, the growth with NCI-H522 lung is 78.3%; in the test on A549/ATCC NSCLC, 101%; in the test on 786-0 renal, 107%; in the test on COLO 205 colon, 85.9%; in the test with DU-145 prostate, 111%; in the test with K-562 leukemia it was 72.2%. In addition, the growth was 89% in the test with MALME-3M melanoma; 39.5% in the test on MDA-MB-231 breast; 82.1% in the test with RXF 393 renal; 97.1% in the test on SF-268 CNS; 99.8% in the test with SF-295 CNS; 93.5% in the test on SF-539 CNS. Moreover, the values for the growth in the test on UACC-257 melanoma and in the test with M14 melanoma were 107% and 89.8%, respectively.
